We go through 62 molecules from PubChem BioAssay AID1063 (University of Pittsburgh Molecular Library Screening Center, 2008).

Where “and” joins values, the source holds several entries; their conditions need not be identical. Equal values may be shown once. About 18,000 (9%) of roughly 200,000 compounds were called active. Cut-off read from the data, not from the text of the source: active = inhibition above about 50%; inactive = the rest. The entries come from a sample that favours actives as a whole. More than one record can exist for a structure, and the calls need not agree.

The nature of the assay: antileishmanial activity against promastigotes – primary screen (AID 1063).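 Note: promastigotes grown with compound for 44 hours at 28 °C.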 Particulars: Leishmania major promastigotes, resazurin fluorescence viability; at 10 µM; stronger effect = higher value.
By inhibition is commonly meant the change of the read-out against control, counted positive when it falls. Regarding `O=C(CSCC(=O)Nc1cccc([N+](=O)[O-])c1)Nc1ccccc1`, the inhibition was 4.18% (inactive).
For `O=C(COC(=O)c1cnc(Cl)c(Cl)c1)NCc1ccco1`, the inhibition is -5.74% (inactive).
Next, `O=C(CCn1c(=O)[nH]c2ccccc2c1=O)NCCCN1CCN(c2cccc(Cl)c2)CC1`: 3.18% (inactive).
Next, `CC(C)Cn1c(CCC(=O)O)ccc1-c1cccs1`: 95.5% (active); `COCC(C)NCc1cc(Br)ccc1OC` (configuration not stated): -1.49% (inactive).
Next, `O=C(CCCCCNC(=O)c1ccccc1)N/N=C/c1ccccc1`: -3.34% (inactive); `CCOC(=O)c1cnc2c(c(C)nn2CC)c1Cl`: 6% (inactive).
For the molecule `O=C(NCc1nnc(SCC(=O)N2CCCc3ccccc32)o1)c1ccccc1F`, the inhibition is -5.95% (inactive).
As for `COc1ccccc1C(c1nnnn1C(C)(C)C)N1CCN(Cc2ccccc2)CC1` (configuration not stated), the figure is 17.2% (inactive); as for `O=C(NCCCN1CCOCC1)c1cc2c(s1)CCC2`, 79% (active).
Take `O=[N+]([O-])c1ccccc1NCc1ccccc1Cl`: the inhibition is 12.2% (inactive).
Regarding `CC1CCC2(CC1)NC(=O)N(Cc1nnc(-c3cccs3)o1)C2=O` (configuration not stated), the inhibition is 1.95% (inactive).
As for `O=C(CCS(=O)(=O)Cc1ccccc1)Nc1ccc2c(c1)OCCO2`, the figure is -2.36% (inactive); as for `N=c1n(CCc2ccccc2)c2ccccc2n1Cc1ccccc1F`, 97.3% (active); as for `COc1ccccc1NC(=O)C1=C(C)Nc2nnnn2C1c1cccc(Br)c1` (configuration not stated), 95.7% (active).
As for `CCC(c1nnnn1C1CCCC1)N(Cc1cccs1)Cc1cc2cccc(C)c2[nH]c1=O` (configuration not stated), the figure is 30.1% (inactive); as for `COC(=O)c1c(NC(C)=O)sc(C(=O)Nc2ccccc2OC)c1C`, -6.26% (inactive); as for `CCOC(=O)c1c(CN(C)C)n(-c2ccccc2)c2cc(Br)c(O)cc12`, 15.6% (inactive).
Next, `NS(=O)(=O)c1ccc(Nc2nc(-c3ccccc3)cs2)cc1`: 81.2% (active); `O=C(CN1CCC(O)(c2ccccc2)CC1)Nc1ccc2c(c1)OCCO2`: 3.55% (inactive); `CCOC(=O)C1(CCOc2ccccc2)CCN(C(=O)c2cncs2)CC1`: 6.07% (inactive).
Take `CCc1ccc2ncc(C(=O)c3ccccc3)c(N3CCOCC3)c2c1`: the inhibition was 10.5% (inactive).
Regarding `Cc1ccnc(NC(=O)CCC(=O)N(CC(=O)NCCc2ccccc2)Cc2cccs2)c1`, the inhibition was -4.68% (inactive).
Next, `COc1ccc(-c2csc(NC(=O)COC(=O)Cc3ccc(Cl)cc3Cl)n2)cc1`: 1.41% (inactive).
As for `O=C(CSC1=NCCS1)Nc1nc(-c2ccccc2)cs1`, the figure is 67.4% (active); as for `Cc1noc(C)c1S(=O)(=O)Nc1ccc(C(=O)N2CCN(c3ccc(F)cc3)CC2)cc1`, 4.11% (inactive); as for `O=C(O)Cc1sc(-c2ccc(C(=O)O)cc2)nc1-c1ccccc1`, -1.45% (inactive).
Turning to `O=[N+]([O-])c1cccc(-c2nnc3c4ccccc4c4ccccc4n23)c1`, the inhibition was 22% (inactive).
As to `CONc1nc2nonc2nc1NOC`, the inhibition was -1.47% (inactive).
On to `Cc1ccc(C(=O)NC(=S)Nc2ccccc2C)cc1`, for which the inhibition is 0.17% (inactive).
For the molecule `CC(C)CCN1CCN(Cc2ccc(C(F)(F)F)cc2)CC1CCO` (configuration not stated), the inhibition was 87.1% (active).
As for `CCCCCC(=O)Nc1ccc(-c2cn3cccnc3n2)cc1`, the figure is -7.19% (inactive); as for `Cc1ccnc(NC(=O)c2ccco2)n1`, -6.16% (inactive).
Next, `O=C(NCc1ccco1)c1nn2cccnc2c1Cl`: -2.79% (inactive); `O=S(=O)(c1ccc(F)cc1)N1CCN(Cc2ccccc2C(F)(F)F)CC1`: 51.1% (active); `COc1cc(/C=N/N=C(\N)c2nonc2N)cc(OC)c1OC`: 13.2% (inactive).
As for `CCC(=O)N(Cc1cc2ccccc2[nH]c1=O)c1ccc(OC)cc1`, the figure is 11.3% (inactive); as for `CC(=O)Nc1ccc(S(=O)(=O)Nc2nccc(/C=C/c3ccccc3F)n2)cc1`, -6.64% (inactive); as for `Cc1ccc(C(=O)OCc2nc(N)nc(Nc3ccccc3C)n2)cc1`, 53.7% (active).
Turning to `Cc1c(Br)ccc(NC(=O)COc2ccccc2C(N)=O)c1C`, the inhibition is 2.06% (inactive).
For `COc1cc(NC(=S)NCCSc2ccc(C)cc2)cc(OC)c1`, the inhibition is 7.14% (inactive).
As for `CCN1CCN(Cc2c(O)ccc3c(=O)c(-c4ccc(OC)c(OC)c4)c(C(F)(F)F)oc23)CC1`, the figure is 99.8% (active); as for `CCn1c2ccccc2c2cc(NC(=O)COC(=O)c3ccccc3Br)ccc21`, -2.86% (inactive); as for `O=C(COC(=O)CNS(=O)(=O)c1ccccc1)NC12CC3CC(CC(C3)C1)C2`, 1.38% (inactive).
`COc1cccc(/C=N/Nc2cc(C)nc(-c3ccccc3O)n2)c1O`: the inhibition was 71.2% (active).
Next, `Cn1cc(-c2ccccc2)cc(C#N)c1=O`: -20% (inactive); `COc1ccc(CCNC(=O)CN(c2ccccc2)S(C)(=O)=O)cc1OC`: -7.09% (inactive); `Cc1ccc(NC(=O)c2ccccn2)cc1S(=O)(=O)N1CCOCC1`: -1.09% (inactive).
Next, `COc1cc(OC)cc(C(=O)NCC(=O)OCc2csc(-c3ccccc3)n2)c1`: 34.9% (inactive); `COc1ccc(CCN(C)C(=O)C2CCCN(Cc3ccc(OC)c(OC)c3)C2)cc1OC` (configuration not stated): -6.68% (inactive) and 55.5% (active).
Next, `Cc1ccc(/C([O-])=C(/C(=S)NCc2ccco2)[n+]2ccccc2)cc1[N+](=O)[O-]`: -2.58% (inactive).
In the case of `Cc1cccc(C)c1OCC(=O)NC(Cc1c[nH]c2ccccc12)C(=O)O` (configuration not stated), the inhibition is -3.57% (inactive).
Next, `O=C(Nn1c(-c2ccc(Cl)cc2)nc2ccccc2c1=O)c1cccnc1Cl`: 55.3% (active); `Cc1ccc(NC(=O)C2(N3CCC3=O)CCCCC2)cc1`: -5.4% (inactive); `CCNC(=S)Nc1cccc(Cl)c1C`: -6.44% (inactive).
Consider `CCOC(=O)c1ccc(NNC(C)=O)c([N+](=O)[O-])c1`, for which the inhibition was -5.16% (inactive).
Next, `CCN(CC)CCN(C(=O)c1ccc(N2C(=O)CCC2=O)cc1)c1nc2cc3c(cc2s1)OCO3`: 4.38% (inactive); `COc1cc(NC(=S)N2CCCC(C)C2)cc(OC)c1OC` (configuration not stated): 4.64% (inactive).
`O=C(Nc1ccccc1)Nc1ccccc1C(=O)NCc1ccco1`: the inhibition was 4.53% (inactive).
As for `CCOc1ccc(Br)cc1CSC(=N)N`, the figure is 33.2% (inactive).
As for `Cc1oc2c(c1C(=O)N1CCOCC1)C(=O)c1ccccc1C2=O`, the figure is 99.7% (active).
As for `CCOC(=O)C(CC)/C(C)=N\NC(=O)c1cccc(C)c1` (configuration not stated), the figure is -5.28% (inactive).
